Tb PFK inh-1: inhibitors of T. brucei phosphofructokinase; O15648; T. brucei PFK, ADP-Glo luminescence; Potency, µM (highest dose often 57.5 µM), for the others: top-dose activity, negative = inhibition, most hits filed as inhibitors; hit rate 0.17% among 330,000; AID 485367;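 also: potency is read from the fitted curve at half-maximal effect; 0% = uninhibited 1x PFK enzyme wells and -100% = no-enzyme wells; nearly all actives have a fitted effect of over 60% in size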
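Luminescent ADP detection (ADP-Glo, two-step: ATP depletion then ADP-to-ATP conversion for luciferase) reported PFK activity after 45 min room-temperature reaction of 1.25 nM enzyme with 0.5 mM F6P and 0.1 mM ATP at pH 8.0.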
Chronic BCR inh: chronic active BCR signaling inhibition; ABC-DLBCL IkBa-CBG/CBR reporter, luminescence ratio, 4 h; Potency, µM (highest dose often 46.1 µM), without a hit: at the highest dose activity change, negative = inhibition, usual class: inhibitors; hit rate 0.05% among 340,000; active = well fitted inhibition curve with a large enough effect in the signal ratio, with a control signal flat, not every such curve was filed as active; inconclusive = small, poorly fitted or top-dose-only effect, or effect the other way, or a change in a side signal; the % refers to the signal ratio;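 also: potency is read from the fitted curve at half-maximal effect; plate controls were basal doxycycline-induced cells for no effect and cells given 10 µM MG132 for full effect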
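TMD8 ABC-DLBCL cells carrying doxycycline-inducible green luciferase fused to IkappaBalpha plus unfused red luciferase were exposed to compounds (up to 46 uM) for 4 hrs at 37C. Activity came from the overlap-corrected green/red luminescence ratio.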
CCT modulator: cytosolic chaperonin activity modulation | AID 651819 | hit rate 0.3% among 360,000 | activity change, % (test concentration not listed), hits read low | purified chaperonin ATPase assay, HTRF ADP detection, 30 min; in the data active = activity change below about -30%; also: % is scaled to controls: 0 for no effect and ±100 for the full control effect
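Nucleotide hydrolysis assay: TRiC at 20–40 nM final (set by batch activity) with 10 uM ATP, 30 min at 37 °C, in presence of 76 uM compound. Detection by competitive ADP HTRF, 30 min ambient.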
ASM inhibitor: inhibitors of human secretory acid sphingomyelinase | P17405 | placental ASM, HMU-PC fluorogenic substrate, 60 min | Potency, µM (doses to about 57.5 µM), for the others: at the highest dose activity change, negative = inhibition, hits mostly inhibitors | hit rate 0.006% among 340,000 | AID 504937; also: potency is read from the fitted curve at half-maximal effect
Target sequence (P17405 47-631 limits assumed): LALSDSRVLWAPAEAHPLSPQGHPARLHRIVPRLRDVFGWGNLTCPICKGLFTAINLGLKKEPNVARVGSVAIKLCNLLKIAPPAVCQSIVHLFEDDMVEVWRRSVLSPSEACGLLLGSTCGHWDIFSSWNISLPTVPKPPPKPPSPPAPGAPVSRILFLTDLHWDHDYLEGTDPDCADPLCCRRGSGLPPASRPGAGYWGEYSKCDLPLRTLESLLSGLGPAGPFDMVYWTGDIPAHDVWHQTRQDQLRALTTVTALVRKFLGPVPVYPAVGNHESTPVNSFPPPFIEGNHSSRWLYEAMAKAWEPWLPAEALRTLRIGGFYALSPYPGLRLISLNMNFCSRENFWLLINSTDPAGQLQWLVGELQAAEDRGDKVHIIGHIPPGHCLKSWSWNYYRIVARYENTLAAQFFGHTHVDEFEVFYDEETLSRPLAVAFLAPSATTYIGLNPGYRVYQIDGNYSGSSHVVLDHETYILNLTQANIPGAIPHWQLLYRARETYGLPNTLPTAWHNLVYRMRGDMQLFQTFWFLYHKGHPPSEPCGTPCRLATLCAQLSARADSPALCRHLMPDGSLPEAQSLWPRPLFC
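Human placenta-derived ASM preincubated with compound 10 min at room temperature, then reacted with 9 uM (final) fluorogenic HMU-PC substrate for 60 min at 37 C. Stop solution raises pH to 10; fluorescence read at Ex 386/Em 447 nm.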
TCR activator: activates T cell receptor signaling. primary human leukocytes, anti-CD3, IL-2 HTRF, 48 h. Potency, µM (doses to about 9.22 µM), for the others: at the highest dose activation of IL-2 secretion, hits mostly activators. 330,000 tested, under 10 active. AID 504894; also: % of control where 0% means no effect
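Compounds are tested in HTS on primary human leukocytes co-incubated with a-CD3 beads for 48 hr. IL-2 output is measured by time-resolved FRET.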
Tb PFK KinaseGlo: orthogonal confirmation of T. brucei phosphofructokinase inhibitors | shares compounds with Tb PFK inh-1 | Tb PFK enzyme, ATP depletion, Kinase-Glo Plus luminescence | Potency, µM (doses to about 57.5 µM), inactives show at the highest dose inhibition | hit rate 47% among 1,100; calls by dose curve; also: potency is read from the fitted curve at half-maximal effect; nearly all actives have a fitted effect of over 60% in size
Tb PFK inh-2: validation of T. brucei phosphofructokinase inhibitors | shares compounds with Tb PFK inh-1 | purified T. brucei PFK, ADP-Glo luminescence, 45 min | Potency, µM (doses to about 57.5 µM), without a hit: at the top dose activity change, negative = inhibition, most hits filed as inhibitors | hit rate 41% among 1,100;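 also: potency is read from the fitted curve at half-maximal effect; plate controls were full PFK enzyme control for no effect and no enzyme control for full effect; nearly all actives have a fitted effect of over 60% in size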
* marks the source's active call; other numbers are inactive results; u = inconclusive; x = no result given; [ ] = another dose, or the depositor's remark. Compounds with a hit are over-represented: about 0.49% of the library has one in this group of screens. Unless noted, calls follow the shape of the dose curve; as a rule, active = well fitted curve in the direction sought with a large enough effect; inconclusive = small, poorly fitted or top-dose-only effect, or another doubt; inactive = no such curve, though single readings can be large; an effect the other way counts as inactive or inconclusive.

SMILES	Tb PFK inh-1	Chronic BCR inh	CCT modulator	ASM inhibitor	TCR activator	Tb PFK KinaseGlo	Tb PFK inh-2
OCCN1CCN(c2nc(-c3ccccc3)c3cc(Br)ccc3n2)CC1	0%	u	-1	10%	1%	x	x
CCOC(=O)[C@]12Cc3cc(C)ccc3[C@H]1N(C)C(=O)c1cc(OC)ccc12	x	x	0	x	x	x	x
O=c1c2ccccc2nc(/C=C/c2cc(Br)ccc2O)n1CCCO	-7%	u	-4	3%	-5%	x	x
O=c1[nH]sc2ccccc12	19µM*	u	-1	2%	-20%	21µM*	27µM*
O=C(CN1CC(c2ccccc2)CC1=O)NCc1ccc(F)cc1 (stereo not drawn)	-13%	-2%	-2	1%	-2%	x	x
C=C(C)C(=O)Nc1cccc(C2=NOC3(C2)C[C@H](C(N)=O)N(C(=O)c2ccccc2C(=O)c2ccccc2)C3)c1 (stereo partly drawn)	11µM*	-1%	-2	-5%	-20%	0.67µM*	0.85µM*
O=C(O)COc1ccccc1C=NNc1ccc([N+](=O)[O-])cc1S(=O)(=O)Nc1ccc(Cl)cc1	19µM*	u	-3	-9%	-2%[46.1 µM]	30µM*	u
Cc1ccccc1NC(=O)CCl	1%	u	-2	2%	-1%	x	x
NC(=O)c1c(-c2cccs2)csc1N	u	-4%	2	-2%	3%	-30%	u
Clc1ccc(OCc2cnc(Cl)s2)cc1	0%	u	0	0%	7%	x	x
CCOC(=O)c1sc2nc(-c3ccco3)c3c(c2c1N)CC(C)(C)OC3	-19%	u	2	89%	1%	x	x
CCOC(=O)[C@]12Cc3c(cc(OC)c(OC)c3OC)[C@H]1N(C)C(=O)c1ccccc12	x	x	2	x	x	x	x
Cc1ccc(CN2C(=O)N/C(=C\c3cccn3-c3cccc(C(=O)O)c3)C2=O)cc1	u	u	-4	18%	-2%	u	u
CCOc1ccc(/C=N/Nc2nc(=O)[nH]nc2C)cc1OC	0%	u	0	1%	5%	x	x
C=C(C)C(=O)Nc1cccc(C2=NOC3(C2)C[C@@H](C(N)=O)N(C(=O)/C(C)=C/C)C3)c1 (stereo partly drawn)	3.4µM*	1%	-4	-6%	-2%	0.19µM*	0.17µM*
O=P1(c2ccccc2)CC=CC1	x	x	-2	x	x	x	x
O=C(O)c1cccc(-n2cccc2/C=N/O)c1	21µM*	-14%	-1	-5%	-7%	u	u
N#Cc1ccccc1NC(=O)c1cccn(Cc2ccccc2)c1=O	x	3%	x	x	x	x	x
COc1ccc(C(=O)Nc2ccccc2C(=O)N/N=C/c2ccccn2)cc1OC	3%	u	1	-1%	1%	x	x
O=C(COc1ccccc1F)Nc1ccc(S(=O)(=O)Nc2nccs2)cc1	4.8µM*	5%	-2	-5%	-4%	2.1µM*	6µM*
FC(F)(F)c1cccc(NC(=S)Nc2ccc(Cl)c(Cl)c2)c1	9.5µM*	22%	-1	-7%	-1%	u	u
O=C(N=Nc1c(O)[nH]c(=O)[nH]c1=O)C1COc2ccccc2O1 (stereo not drawn)	-4%	7%	-2	-2%	3%	x	x
COc1ccc(OC(=O)N(C)C[C@@H]2OCc3ccccc3-c3c(n(C)c4ccccc34)C(=O)N([C@H](C)CO)C[C@@H]2C)cc1	x	x	-3	x	x	x	x
O=C(COc1ccc(F)cc1Cl)Nc1ccc(S(=O)(=O)Nc2nccs2)cc1	1.2µM*	u	-2	-1%	6%	0.95µM*	1.1µM*
CC(C)N(CCc1ccncc1)C(=O)Nc1ccc(Cl)c(Cl)c1	u	-2%	1	3%	-6%	9%	-7%
SMILES	Tb PFK inh-1	Chronic BCR inh	CCT modulator	ASM inhibitor	TCR activator	Tb PFK KinaseGlo	Tb PFK inh-2
Cc1ccc(NCc2ccc(O)c3ncccc23)cc1	u	u	0	-1%	2%	18%	-11%
CN(C)c1ccc(C=C(C#N)C#N)cc1	2%	-2%	-2	2%	-7%[46.1 µM]	x	x
O=C(N/N=C\c1ccc[nH]1)C1COc2ccccc2O1 (stereo not drawn)	24µM*	u	0	7%	-6%	9.5µM*	19µM*
CC(=O)Nc1ccc(C2CN(C)CC2C(=O)c2ccc(Cl)cc2)cc1 (stereo not drawn)	2%	-4%	2	-4%	9%	x	x
O=C(c1cc(Cl)cc(Cl)c1)N1Cc2ccccc2-n2nncc2C1	x	x	1	x	x	x	x
C=CCSC1=N/C(=C\C=C\c2ccco2)C(=O)S1	17µM*	0%	-2	-22%	-5%	u	u
CCCCCc1nnc(NC(=O)Cc2cccs2)s1	u	u	1	-2%	x	u	u
CCOC(=O)[C@]12Cc3c(cc(OC)c(OC)c3OC)[C@H]1N(C(C)C)C(=O)c1cc(OC)ccc12	x	x	-2	x	x	x	x
CCCCn1nnnc1C(CC)N1CCC2(CC1)C(=O)NCN2c1ccccc1 (stereo not drawn)	x	x	2	x	x	x	x
Cc1nc(CCl)cc(=O)[nH]1	1%	1%	2	1%	9%	x	x
N=c1ccn(Cc2ccc(Cl)c(Cl)c2)cc1	1.7µM*	1%	0	4%	0%	2.4µM*	5.4µM*
C/C=C/C=C/C(=O)N1CC2(CC(c3cccc(NC(=O)CCCCC)c3)=NO2)C[C@H]1C(N)=O (stereo partly drawn)	u	0%	0	-1%	-3%	u	u
Cc1c(C)c2c(OCC(=O)N[C@@H](C)C(=O)O)cc3c(c2oc1=O)CCC(C)(C)O3	5%	0%	-4	101%	-2%	x	x
O=C(COC(=O)Cc1cccc(C(F)(F)F)c1)NCc1ccco1	8.5µM*	5%	1	-8%	4%	3.8µM*	11µM*
Cc1ccccc1NC(=O)CSc1ccsc1[N+](=O)[O-]	27µM*	-7%	-1	u	-1%[46.1 µM]	11µM*	17µM*
CC(C)OC(=O)c1cc(C(=O)c2cc(Cl)ccc2O)coc1=N	-8%	-5%	0	141%	5%	x	x

Compound activity deposited in PubChem BioAssay by National Center for Advancing Translational Sciences (NCATS).
